# In the supplement of paper PMC7156485:
# Where “and” joins values, the source holds several entries; their conditions need not be identical. Equal values may be shown once. ± gives the standard deviation of the averaged measurements.
# Tests used:
# Settings in all cases: concentration: 10 µM; 24 h
# [1] = test system: HCC1569; assay: cell number relative to DMSO (% of DMSO); higher = more cells (less growth inhibition / toxicity)
# Method in brief: (§1)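 H1.0 nuclear intensity or cell number is expressed as percent of the plate control, with the median of replicates taken. HCC1569 and TDF cells were treated with compounds at 10 µM for 24 h at 37 °C, in triplicate, then fixed and immunostained for H1.0 with DAPI as a nuclear stain. HCC1569 values were smoothed to correct for positional effects.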
# [2] = test system: TDF; assay: as above
# Method in brief: as §1
# [3] = test system: TDF; assay: H1.0 immunofluorescence intensity relative to DMSO (% of DMSO); higher = stronger H1.0 induction, active = 120 or more
# Method in brief: as §1
# [4] = test system: HCC1569; assay: H1.0 immunofluorescence intensity relative to DMSO (% of DMSO); higher = stronger H1.0 induction, active = 140 or more
# Method in brief: as §1
# 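Throughout, for H1.0 immunofluorescence intensity relative to DMSO: TDF is a line of transformed human dermal fibroblasts of mesenchymal origin.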
# 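Throughout, for cell number relative to DMSO: TDF denotes transformed human dermal fibroblasts of mesenchymal origin.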
Structure (SMILES),cell number [1],cell number [2],H1.0 immunofluorescence intensity [3],H1.0 immunofluorescence intensity [4]
O=C(O)C(O)C(O)C(=O)O.O=C(c1ccc(F)cc1)C1CCN(CCn2c(=O)[nH]c3ccccc3c2=O)CC1 [Ketanserin tartrate],96.9,93.1,106 (inactive),104 (inactive)
CCCCCCCCCCCCCC(=O)NC(C)C(O)c1ccccc1 [L-erythro MAPP],97.3,103,98 (inactive),108 (inactive)
N=C(N)N1CCc2ccccc2C1 [Debrisoquin],103,102,96 (inactive),96.4 (inactive)
CC1CNc2c(cccc2S(=O)(=O)N[C@@H](CCCN=C(N)N)C(=O)N2CC[C@@H](C)C[C@@H]2C(=O)O)C1.O (stereo partly drawn),102,104,89.5 (inactive),105 (inactive)
Nc1c(Br)cc(Br)cc1CNC1CCC(O)CC1 (stereo not drawn) [Ambroxol],104 ± 5.2,109 ± 5.6,100 (inactive),103 (inactive)
Cc1ccc(-c2cc(C(F)(F)F)nn2-c2ccc(S(N)(=O)=O)cc2)cc1 [Celecoxib],97.7,103,99.1 (inactive),106 (inactive)
CCOC(=O)C1=C(C)NC(C)=C(C(=O)OCC)C1c1ccccc1C=CC(=O)OC(C)(C)C [Lacidipine],93.2,93.4,98.1 (inactive),125 (inactive)
CN(c1ccccc1CNc1nc(Nc2ccc3c(c2)CC(=O)N3)ncc1C(F)(F)F)S(C)(=O)=O,54.4,22.4,113 (inactive),126 (inactive)
Cc1ccc(C(=O)Nc2ccc(S(=O)(=O)[O-])c3cc(S(=O)(=O)[O-])cc(S(=O)(=O)[O-])c23)cc1NC(=O)c1cccc(NC(=O)Nc2cccc(C(=O)Nc3cc(C(=O)Nc4ccc(S(=O)(=O)[O-])c5cc(S(=O)(=O)[O-])cc(S(=O)(=O)[O-])c45)ccc3C)c2)c1 [Suramin],94.4,86.9,96.7 (inactive),107 (inactive)
CCCCCCC=CCCCCCCCC(=O)O [9(Z)-Hexadecenoic acid],98.8,104,97.9 (inactive),101 (inactive)
CC(C)NCC(O)c1ccc(NS(C)(=O)=O)cc1.Cl (racemic),108,100,92.6 (inactive),99.1 (inactive)
CC(C=CC=C(C)C=CC1=C(C)C(=O)CCC1(C)C)=CC=CC=C(C)C=CC=C(C)C=CC1=C(C)C(=O)CCC1(C)C [Canthaxanthin],102 ± 4.6,104 ± 3.5,90 (inactive),106 (inactive)
"CCC=CCC=CCC=CCC=CCCCCC(=O)O.[Na] [6(Z), 9(Z), 12(Z), 15(Z)-Octadecatetraenoic acid]",102,91.9,106 (inactive),102 (inactive)
CC(O)CCCC(O)C=CC1C(O)CC(O)C1CC=CCCCC(=O)O [19(R)-Hydroxy-prostaglandin F2a],104,101,93.3 (inactive),95.9 (inactive)
CCN1CCCC1CNC(=O)c1cc(S(N)(=O)=O)ccc1OC [(S)-(-)-Sulpiride],99.3,98.1,99.8 (inactive),101 (inactive)
"Cn1c(=O)c2[nH]c(C3CCCC3)nc2n(C)c1=O [8-Cyclopentyl-1,3-dimethylxanthine]",97.7,99.4,98.6 (inactive),102 (inactive)
Cn1cc(C2=C(c3ccc(Cl)cc3Cl)C(=O)NC2=O)c2ccccc21,86.2 and 92.3,100 and 111,104 (inactive) and 105 (inactive),158 (active) and 136 (inactive)
Cn1c2ccccc2c2c3c(c4c5ccccc5n(CCC#N)c4c21)CNC3=O,94.3,30.5,90.7 (inactive),99.5 (inactive)
CC(C)c1ccc2oc3nc(N)c(C(=O)O)cc3c(=O)c2c1,104,109,97.3 (inactive),92.5 (inactive)
CCNC(=O)C1OC(n2cnc3c(NCc4ccccc4)ncnc32)C(O)C1O (stereo not drawn) [N6-Benzyl-5'-N-ethylcarboxamidoadenosine],77,57.3,103 (inactive),114 (inactive)
O=C(O)C=Cc1ccc(Cn2ccnc2)cc1 [Ozagrel],100,101,93.8 (inactive),104 (inactive)
Br.CN1C2CCC1CC(OC(=O)C(O)c1ccccc1)C2 (stereo not drawn),102,97.5,97.2 (inactive),94.6 (inactive)
COc1ccc2cc(C(C)C(=O)O)ccc2c1 (stereo not drawn) [Naproxen],99.9,83.8,98.1 (inactive),109 (inactive)
CCCc1nn(C)c2c(=O)nc(-c3cc(S(=O)(=O)N4CCN(C)CC4)ccc3OCC)[nH]c12 [Sildenafil],101,94,95.1 (inactive),103 (inactive)

Structure (SMILES),cell number [1],cell number [2],H1.0 immunofluorescence intensity [3],H1.0 immunofluorescence intensity [4]
OCC1OC(n2cnc3c(NC4CCCCC4)ncnc32)C(O)C1O (stereo not drawn) [N6-Cyclohexyladenosine],100,105,97.9 (inactive),92.8 (inactive)
Cc1ccccc1-n1c(Cn2nc(-c3cccc(O)c3)c3c(N)ncnc32)nc2cccc(C)c2c1=O,96.9,95.1,97.7 (inactive),103 (inactive)
Cc1cccc(-c2[nH]c(C(C)(C)C)nc2-c2ccc3c(c2)OCO3)n1.Cl [TGF-b RI Inhibitor III],96.3,84,97.7 (inactive),122 (inactive)
N#CC(=Cc1ccc(O)c(O)c1)C(=O)Nc1ccccc1 [Tyrphostin AG 494],87.1,94.9,88 (inactive),108 (inactive)
COc1ccc2cc(CCC(C)=O)ccc2c1 [Nabumetone],107,97.4,93.8 (inactive),111 (inactive)
CCCCCCCCCCCCCCCCCC(=O)NCC(COP(=O)([O-])OCC[N+](C)(C)C)OC (racemic) [rac-2-Methoxy-3-octadecanamido-1-propylphosphocholine],101,84.5,95.2 (inactive),101 (inactive)
Oc1ccc(Cn2cc[nH]c2=S)cc1 [1-(4-Hydroxybenzyl)imidazole-2-thiol],102,101,95.7 (inactive),96.1 (inactive)
CCOC(=O)C(CCc1ccccc1)NC(C)C(=O)N1C(C(=O)O)CC2CCCC21 (stereo not drawn) [Ramipril],105,105,94.6 (inactive),111 (inactive)
NC(N)=NN=Cc1c(Cl)cccc1Cl [Guanabenz],98.5,91.9,98.2 (inactive),118 (inactive)
CCCN(CCC)CC1CCCCN1CCNC(=O)N1c2ccccc2C(=O)Nc2cccnc21 (stereo not drawn),98.5,112,87.8 (inactive),100 (inactive)
O=c1[nH]ccc2c(S(=O)(=O)N3CCCNCC3)cccc12,106,110,86 (inactive),104 (inactive)
Cc1ccccc1N1CCN(S(=O)(=O)CC23CCC(CC2NC(=O)C(N)CCS(C)(=O)=O)C3(C)C)CC1.Cl (stereo not drawn),101,104,94.1 (inactive),99 (inactive)
O=C1NC(=O)C(=Cc2ccc3c(c2)OC(F)(F)O3)S1 [PI 3-KbInhibitor II],100,96.8,103 (inactive),112 (inactive)
NC(C(=O)NC1C(=O)N2C(C(=O)O)=C(Cl)CSC12)c1ccccc1 (stereo not drawn) [Cefaclor],101,99.5,103 (inactive),85.8 (inactive)
"CCCCS(=N)(=O)CCC(N)C(=O)O (racemic) [DL-Buthionine-[S,R]-sulfoximine]",102,102,97.8 (inactive),99.9 (inactive)
CC(C)c1cc(C(C)C)c(CC(=O)NS(=O)(=O)Oc2c(C(C)C)cccc2C(C)C)c(C(C)C)c1,94.4,103,89.8 (inactive),110 (inactive)
CCN1CCc2nc(N)oc2CC1.Cl.Cl [B-HT 933 dihydrochloride],99.5,104,97 (inactive),87.2 (inactive)
CCCCCCCCC=CCCCCCCCCCCCC(=O)O [13(Z)-Docosenoic acid],104,108,95.2 (inactive),102 (inactive)
C=C1CC2C3C=C(C)C4=CC(=O)CCC4(C)C3CCC2(C)C1(OC(C)=O)C(C)=O (stereo not drawn) [Melengestrol Acetate],102,103,94.3 (inactive),109 (inactive)
C#CC1(O)CCC2C3CCC4=CC(=O)CCC4C3CCC21C (stereo not drawn) [Norethindrone],96.5,91,99.5 (inactive),109 (inactive)
CC12CC3CC(C)(C1)CC(N)(C3)C2.Cl [Memantine.HCl],94.8,102,90.8 (inactive),100 (inactive)
Cc1ccc(NC2=CC(=O)c3sc(C)nc3C2=O)cc1,27.9,14.5,122 (active),104 (inactive)
CC(C)NCC(O)COc1ccc(CCOCC2CC2)cc1.Cl (stereo not drawn) [Betaxolol.HCl],103,98,90.4 (inactive),102 (inactive)
